# Compound activity as filed in PubChem.
# TTR transcr act – TTR transcription activators in neuroblastoma reporter cells, primary screen, cell-based, luminescence, SH-SY5Y, TTR promoter Gaussia luciferase; 100% = recombinant luciferase protein wells; activation, % at 16.7 µM; hit rate 1.3% among 92,000;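 active means activation above the mean of all tested compounds plus 3 SD, cut at about 9.5% in these data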;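 further: cells exposed to compounds for one day before reading; 0% = median of all test compound wells on the plate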
# TTR inh HuH7 – TTR promoter reporter inhibitors in hepatoma cells, counter-screen for TTR transcription activator project, cell-based, luminescence, HuH7 hepatoma; shares compounds with TTR transcr act; HuH7 TTR promoter-Gaussia luciferase reporter; inhibition, % at 16.7 µM; hit rate 4% among 1,100; AID 1117279, 2014;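 active means average inhibition above the solvent-only control wells' mean plus 3 SD, cut at about 15% in these data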;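 further: 0% = cells with DMSO only and 100% = cells with inhibitor control FD; inhibitors lower well luminescence so higher value means more inhibition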
# TTR up confirm – TTR transcription activators, retest, confirmation, cell-based, luminescence, SH-SY5Y, triplicate; shares compounds with TTR transcr act; SHSY5Y TTR promoter Gaussia luciferase; 100% = purified Lucia enzyme wells, no cells; activation, % at 16.7 µM; 1,100 tested, under 10 active; AID 1117280, 2014;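 active means mean activation above a set limit taken from the earlier primary screen, cut at about 11% in these data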;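 further: 0% = DMSO-treated cells and 100% = recombinant Lucia luciferase without cells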
# Numbers without * were called inactive. Only a selection was taken, and hits are over-represented in it overall.
SMILES,TTR transcr act,others
CCCC1CCC2(CC1)CCC2OC(=O)Nc1cccc(C(F)(F)F)c1 (stereo not given),0.2,
CSc1nc2n(n1)C(C)C1=C(CCCC1=O)N2 (stereo not given),2.3,
CCOC(=O)CNC(=O)C1COc2ccccc2O1 (stereo not given),0.1,
Cc1ccc(CN2CCCCC(NC(=O)Nc3cccc([N+](=O)[O-])c3)C2=O)cc1 (stereo not given),-1.5,
Cc1cc(C)n2nc(-c3cccc(Br)c3)cc2n1,0.1,
O=C1CCC[C@H]2C[C@H](NCc3ccc(Br)cc3)CC[C@]23CCCN13,0.0,
CN(Cc1ccccc1)C(=O)OCc1cn(Cc2cc(F)cc(F)c2)nn1,0.6,
N#Cc1nc(-c2cccs2)oc1NCc1ccc2c(c1)OCO2,-1.9,
COC(=O)[C@]12C[C@H](CC(=O)N3CCCC3)C(=O)N(Cc3cccc4ccccc34)C1=C[C@H](C(C)(C)C)O[C@@H]2C,-1.8,
O=c1[nH]c2ccccc2nc1NCc1ccccc1,-2.4,
CN(CCCn1ccc(N)nc1=O)Cc1ccco1,17.5*,TTR inh HuH7=-9.4;TTR up confirm=-0.4
Cn1c(NC(=O)c2ccccc2C(F)(F)F)cc(=O)n(C)c1=O,-0.5,
Cc1cccc(OCC(=O)OCC(=O)c2c(N)n(C)c(=O)n(C)c2=O)c1C,-0.2,
CCOC(=O)C1CCN(C(=O)COc2ccc3c(c2)OCO3)CC1,0.2,
O=C(NCC(O)c1ccc([N+](=O)[O-])cc1)c1cccc(S(=O)(=O)N2CCCC2)c1 (stereo not given),0.2,
N#Cc1cccc(NC(=O)CN2NS(=O)(=O)c3ccccc3C2=O)c1,10.8*,TTR inh HuH7=-11.7;TTR up confirm=-0.7
O=C(C[C@H]1C[C@@H]2c3cc(NC(=O)c4ccc5c(c4)OCO5)ccc3O[C@@H]2[C@H](CO)O1)NCc1cc(F)ccc1F,17.1*,TTR inh HuH7=-14.9;TTR up confirm=2.3
Cc1nc(Nc2ccc(Cl)c(Cl)c2)sc1C(=O)Nc1ccccc1,-3.0,
CN(Cc1ccccc1)C(=O)OCc1cn(Cc2cccc(C(F)(F)F)c2)nn1,1.3,
CCOc1ccc2nc(SCc3cccc(C)c3)nc(C)c2c1,0.8,
CCCCn1c2c(cc(C(=O)OC)c1=O)C(=O)CCC2,23.5*,TTR inh HuH7=-0.1;TTR up confirm=-0.9
CCCC[C@H](C(=O)N(C)c1ccccc1)[C@@H](O)c1ccc(C(C)=O)cc1,2.5,
Cc1ccc(S(=O)(=O)N2C(N)=C(C(=O)NCc3ccc(Br)cc3)C(c3ccc(Cl)cc3)C2C(=O)c2ccccc2)cc1 (stereo not given),0.0,
CCOC(=O)CC1COCCN1C(=O)c1cc(COc2ccc(F)cc2Cl)on1 (stereo not given),-0.6,
S=C(Nc1cccc(Cl)c1)OCCN1CCCC12CCC(c1ccccc1)CC2 (stereo not given),-0.4,
SMILES,TTR transcr act,others
O=C(Nc1ncccc1Cl)c1cccc(F)c1,12.0*,TTR inh HuH7=-17.4;TTR up confirm=-0.5
O=S(=O)(CCc1ccccc1)CS(=O)(=O)CCc1ccccc1,-0.3,
COCCn1c(SCC(=O)NC(C)c2ccccc2)nc2ccccc21 (stereo not given),-0.3,
COC(=O)[C@]12C[C@H](CC(=O)N3CCCC3)C(=O)N(Cc3ccc(Cl)cc3Cl)C1=C[C@H](C1CCCC1)O[C@@H]2C,-0.4,
O=C(COC(=O)/C=C/c1ccc(F)cc1)NC1CCCCCC1,10.0*,TTR inh HuH7=-7.1;TTR up confirm=-0.2
COc1cc(/C=C/C(=O)O)cc(S(=O)(=O)NNC(=O)c2cc(C)oc2C)c1OC,4.0,
COP(=O)(OC)C(Cc1ccccc1)NC(=O)CNC(=O)OCc1ccccc1 (stereo not given),2.3,
COC(=O)[C@]1(CC(C)C)N[C@H](c2ccc(SC3CCCCC3)c(OC)c2)[C@@H]2C(=O)N(C)C(=O)[C@@H]21,0.1,
CC1CCC2(CC1)CCC2NCc1ccc(Cl)c(Cl)c1 (stereo not given),0.1,
CC(N=C1NS(=O)(=O)c2ccccc21)C(=O)NCc1ccc(F)cc1 (stereo not given),0.6,
Cc1cccc(OCC(=O)OCC(=O)c2c(N)n(C)c(=O)n(C)c2=O)c1,11.4*,TTR inh HuH7=-6.7;TTR up confirm=-0.2
COc1ccc(-n2c(=O)c3c4c(sc3n3c(=S)[nH]nc23)CCC4)cc1,-2.2,
COc1ccc(C(=O)N2CCC(=O)N(C(CO)Cc3ccccc3)CC2)cc1 (stereo not given),13.4*,TTR inh HuH7=-10.5;TTR up confirm=-0.2
CC1CN(C(=O)c2ccccc2OCc2ccccc2Cl)CC(C)O1 (stereo not given),-1.0,
Cc1ccc(S(=O)(=O)N2CCOCC2)cc1NC(=O)CSc1nnnn1C,2.2,
CCCCN(C)S(=O)(=O)c1c(C)[nH]c(=O)[nH]c1=O,-0.4,
Cc1nc2ccc(Cl)cc2nc1C,-1.6,
O=c1nc(-c2ccccc2)nc(-c2ccccc2)[nH]1,-4.3,
CCOC(=O)C1CCN(C(=O)CN(c2ccc3c(c2)OCO3)S(C)(=O)=O)CC1,17.6*,TTR inh HuH7=-10.2;TTR up confirm=1.8
COC(=O)C1CN(C(=O)OC(C)(C)C)C2=C1C(=O)CC(C)(C(=O)OC(C)(C)C)C2 (stereo not given),3.0,
COc1cc(SC)ccc1C(=O)NCCNC(=O)c1nonc1N,14.4*,TTR inh HuH7=-28.1;TTR up confirm=0.3
COc1cccc(NC(=O)Nc2c(-c3ccc(F)cc3)nc3ncccn23)c1,0.5,
COc1ccc(Cn2ccc3ccc(-c4ccc5ccn(C(=O)c6ccccc6OC)c5c4)cc32)cc1,-1.5,
CN(C)S(=O)(=O)c1cc(NC(=O)CSc2cccc[n+]2[O-])ccc1Cl,0.9,
COCCNC(=O)CN(CC1CCCO1)C(=O)CCC(=O)Nc1ccccn1 (stereo not given),16.2*,TTR inh HuH7=-4.2;TTR up confirm=-0.2
SMILES,TTR transcr act,others
CC(C)[C@@H]1NC(=O)[C@@H]2CSCCS(=O)(=O)N2C1=O,5.0,
Cc1cccc(C(=O)NNC(=O)c2ccccc2C)c1,-1.9,
CCOc1ccc(N(CC(=O)NCc2ccccc2C)S(C)(=O)=O)cc1,3.2,
O=C(NCCc1ccccc1)OCc1cn(-c2cccc(C(F)(F)F)c2)nn1,4.2,
Fc1ccc(CSc2nnc(-c3cccs3)o2)cc1,10.1*,TTR inh HuH7=-13.5;TTR up confirm=-0.2
Cc1ccc(-c2ccc(CN3C(CC(C)C)C(=O)N(Cc4cn(CC5CCCCC5)nn4)CCS3(=O)=O)cc2)cc1 (stereo not given),0.3,
CCN1CCN(Cc2ccc(NC(=O)c3ccc(C)c(NC(=O)c4cccc5[nH]ccc45)c3)cc2C(F)(F)F)CC1,-1.7,
CC(=O)c1cc(C#N)c(Oc2ccccc2)nc1C,-2.3,
O=C(N/N=C\C=C\c1ccco1)c1cc(-c2ccc3ccccc3c2)n[nH]1,2.5,
COc1ccc2cc(C(=O)NC3CCCCC3)c(=O)oc2c1,11.1*,TTR inh HuH7=-5.5;TTR up confirm=-0.4
CC1=C(C(=O)Nc2cc(C(=O)N3CCN(c4ccc(Cl)cc4)CC3)ccc2C)SCCO1,0.5,
Cc1ccc([C@@H]2CC=C(C(=O)O)[C@H](c3ccccc3)N2S(=O)(=O)c2ccc(C)cc2)cc1,-1.5,
Cc1nc(-c2ccc(C#N)cc2)cs1,0.8,
O=C(Nc1cccc(O)c1)C1CC(c2ccc(Cl)cc2)=NO1 (stereo not given),1.5,
CCCCCC(=O)N1C[C@@H](O)[C@H](n2cc(COC(=O)c3ccccc3)nn2)C[C@@H]1c1ccc(OC)cc1,-0.9,
COc1ccc2[nH]cc(C(=O)CN3CCC(C)CC3)c2c1,0.0,
